# Test results reported in PubChem BioAssay (NCATS).
# Records with an inconclusive call do not appear. Where a call stands in place of a potency, no number is given. Where a structure was tested more than once in an assay, its records may differ in their call. Calls of active or inactive are those of the source. Unless noted, calls follow the shape of the full dose curve.
# Key:
# [1] = Primary qHTS for inhibitors of SARS-S pseudo-typed particle cell entry (AID 1479145); settings: outcome: dose series up to 57.1 µM unless noted; also: nearly all actives have a fitted effect of over 45% in size; also: potency is read from the fitted curve at half-maximal effect
# [2] = Primary qHTS for Huh7 cytotoxicity: counterscreen for inhibitors of MERS-S pseudotyped particle cell entry (AID 1479147); settings: outcome: dose series up to 57.1 µM unless noted
# [3] = Primary qHTS for inhibitors of MERS-S pseudo-typed particle cell entry (AID 1479149); settings: outcome: dose series up to 57.1 µM unless noted; also: nearly all actives have a fitted effect of over 60% in size; also: potency is read from the fitted curve at half-maximal effect
# [4] = Cytotoxicity counterscreen for inhibitors of SARS-CoV-2 cell entry (AID 1645845); settings: outcome: dose series up to 57.1 µM unless noted; also: nearly all actives have a fitted effect of over 50% in size; also: potency is read from the fitted curve at half-maximal effect
# Summary of the method: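 After a 15 min room-temperature ATPLite 1step step, luminescence reflected ATP remaining in HEK293-ACE2 cells exposed to compound for 1 h plus 48 h at 37 C, with percent activity set by cell and no-cell controls.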
# [5] = Primary qHTS to identify inhibitors of SARS-CoV-2 cell entry (AID 1645846); settings: SARS-CoV-2 pseudovirus cell entry assay, luminescence; activity change, negative = inhibition: at 57.1 µM (top of the series) unless noted; also: nearly all actives have a fitted effect of over 45% in size; also: potency is read from the fitted curve at half-maximal effect
# Summary of the method: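 HEK293 cells stably expressing human ACE2, pre-treated 1 h with compound, then infected with MLV particles pseudotyped with Wuhan-Hu-1 spike (C-terminal 19-aa truncation). Luciferase luminescence after 48 h at 37 °C, normalised to spike PP and bald PP.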
# [6] = biological target: Peroxisome proliferator-activated receptor delta (Homo sapiens) (UniProt Q03181); assay: qHTS assay for small molecule agonists of peroxisome proliferator-activated receptor delta signaling (AID 588534)
# Summary of the method: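 Agonist-mode qHTS; reporter cells, 5 hrs 37 C pre-incubation; compound titration, 18 hrs 37 C; CCF4 dye, 2 hrs RT; fluorescence read. EC50/efficacy via Hill fit.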
# [7] = qHTS assay for small molecule agonists of retinoid X receptor alpha signaling (AID 588544); settings: HEK293T RXRa-UAS-bla, beta-lactamase reporter, 18 h; 530 nm emission
# [8] = biological target: Retinoic acid receptor RXR-alpha (Homo sapiens) (UniProt P19793); assay: as above
# [9] = biological target: Thyroid hormone receptor beta (Homo sapiens) (UniProt P10828); assay: qHTS assay for small molecule agonists of thyroid hormone receptor beta signaling (AID 588545)
# Summary of the method: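 Beta-lactamase reporter activity under TR response element control is measured in HEK 293 cells after 18 hrs compound exposure. Signal is ratiometric CCF4 fluorescence, 460/530 nm.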
# [10] = qHTS assay for small molecule agonists of the antioxidant response element (ARE) signaling pathway (AID 651741; active = well fitted activation curve with a large enough effect in the signal ratio; the % refers to the signal ratio; also: potency is read from the fitted curve at half-maximal effect)
# Summary of the method: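 Reporter: beta-lactamase under ARE, stably in HepG2. Exposure: 16 h, 37 C, compounds delivered in DMSO by pin tool after 5 h cell preincubation. Readout: FRET substrate fluorescence after 2 h at RT.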
# [11] = Primary qHTS for Vero E6 cytotoxicity: counterscreen for inhibitors of SARS-S pseudo-typed particle cell entry (AID 1479150); settings: outcome: dose series up to 57.1 µM unless noted
# [12] = biological target: ATP-dependent 6-phosphofructokinase (Trypanosoma brucei brucei) (UniProt O15648); assay: qHTS Assay to Find Inhibitors of T. brucei phosphofructokinase: hit validation (AID 492961; active = well fitted curve in the direction sought with a large enough effect; an effect the other way counts as inactive or inconclusive;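 also: luminescence reports ADP formed as PFK phosphorylates fructose-6-phosphate with ATP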)
# Summary of the method: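 PFK 1.25 nM, F6P 0.5 mM, ATP 0.1 mM, MgCl2 5 mM, 0.1 M TEA pH 8.0, Tween20 0.01%, BSA 0.1%; 45 min RT. ADP-Glo two-step detection, luminescence. qHTS titration; curve fitting with curve-class categorization.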
# [13] = biological target: Cytochrome P450 2C9 (Homo sapiens) (UniProt P11712); assay: qHTS Assay for Inhibitors and Substrates of Cytochrome P450 2C9 (AID 883; active = well fitted curve in the direction sought with a large enough effect; an effect the other way counts as inactive or inconclusive; also: potency is read from the fitted curve at half-maximal effect; nearly all actives have a fitted effect of over 60% in size)
# Summary of the method: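 Human CYP2C9 (10nM) hydroxylated Luciferin-H (100uM, at its KM) to luciferin in 25mM KPO4. Compound was preincubated 10 min at 37C, then NADPH regeneration started a 60 min reaction at 37C. Luminescence was read after detection reagent, normalized to 57uM sulphaphenazole.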
# [14] = biological target: Cytochrome P450 3A4 (Homo sapiens) (UniProt P08684); assay: qHTS Assay for Inhibitors and Substrates of Cytochrome P450 3A4 (AID 884; active = well fitted curve in the direction sought with a large enough effect; an effect the other way counts as inactive or inconclusive; also: potency is read from the fitted curve at half-maximal effect; nearly all actives have a fitted effect of over 50% in size)
# Summary of the method: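 Luminescent readout of luciferin produced by CYP3A4 (20 nM) dealkylation of Luciferin-PPXE, 25 uM (its KM). NADPH-driven reaction ran 60 min at RT after 10 min compound preincubation; data scaled to 57 uM ketoconazole as 100% inhibition.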
# [15] = biological target: Cytochrome P450 3A4 (Homo sapiens) (UniProt P08684); assay: qHTS Assay for Activators of Cytochrome P450 3A4 (AID 885; active = well fitted curve in the direction sought with a large enough effect; an effect the other way counts as inactive or inconclusive; also: nearly all actives have a fitted effect of over 65% in size)
# Summary of the method: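 Activators are scored by enhanced luminescence from CYP3A4 conversion of luciferin-PPXE (25uM, equal to KM) to luciferin, after 60 min at RT with an NADPH-regenerating system.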
# [16] = biological target: Cytochrome P450 2D6 (Homo sapiens) (UniProt P10635); assay: qHTS Assay for Inhibitors and Substrates of Cytochrome P450 2D6 (AID 891; active = well fitted curve in the direction sought with a large enough effect; an effect the other way counts as inactive or inconclusive; also: potency is read from the fitted curve at half-maximal effect; nearly all actives have a fitted effect of over 60% in size)
# Summary of the method: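 Luminescent read-out of luciferin formed by 5 nM human CYP2D6 demethylating 30 uM Luciferin-ME EGE (Km level) over 60 min at room temperature after NADPH regeneration addition. Data normalized to full inhibition by 1.43 uM quinidine.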
# Peroxisome proliferator-activated receptor delta (Homo sapiens), sequence (Q03181 whole entry, looked up): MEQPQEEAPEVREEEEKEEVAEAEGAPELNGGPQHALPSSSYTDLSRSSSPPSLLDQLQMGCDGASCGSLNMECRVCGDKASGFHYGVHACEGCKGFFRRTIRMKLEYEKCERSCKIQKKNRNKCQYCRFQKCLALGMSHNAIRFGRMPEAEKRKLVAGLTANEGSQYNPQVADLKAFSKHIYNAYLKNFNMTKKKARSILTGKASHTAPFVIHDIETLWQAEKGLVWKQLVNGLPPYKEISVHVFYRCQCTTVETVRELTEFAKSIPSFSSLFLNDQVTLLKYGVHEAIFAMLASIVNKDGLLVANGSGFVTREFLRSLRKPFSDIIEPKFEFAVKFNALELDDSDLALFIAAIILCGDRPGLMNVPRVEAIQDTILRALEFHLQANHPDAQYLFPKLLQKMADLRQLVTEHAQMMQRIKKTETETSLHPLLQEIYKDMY
# Cytochrome P450 3A4 (Homo sapiens), sequence (P08684 whole entry, looked up): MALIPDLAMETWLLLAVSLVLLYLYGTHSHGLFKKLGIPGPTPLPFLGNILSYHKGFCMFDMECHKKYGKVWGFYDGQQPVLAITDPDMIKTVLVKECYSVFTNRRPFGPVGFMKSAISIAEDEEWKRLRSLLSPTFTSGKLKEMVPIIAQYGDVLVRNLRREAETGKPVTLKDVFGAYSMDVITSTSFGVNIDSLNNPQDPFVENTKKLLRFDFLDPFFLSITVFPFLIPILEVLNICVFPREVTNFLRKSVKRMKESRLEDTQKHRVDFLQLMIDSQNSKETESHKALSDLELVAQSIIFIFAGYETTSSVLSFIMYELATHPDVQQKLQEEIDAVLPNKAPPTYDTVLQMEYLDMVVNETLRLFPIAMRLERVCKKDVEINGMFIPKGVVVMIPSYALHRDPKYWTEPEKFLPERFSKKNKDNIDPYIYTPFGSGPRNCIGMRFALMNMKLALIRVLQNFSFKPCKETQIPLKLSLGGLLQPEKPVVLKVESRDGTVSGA
# ATP-dependent 6-phosphofructokinase (Trypanosoma brucei brucei), sequence (O15648 whole entry, looked up): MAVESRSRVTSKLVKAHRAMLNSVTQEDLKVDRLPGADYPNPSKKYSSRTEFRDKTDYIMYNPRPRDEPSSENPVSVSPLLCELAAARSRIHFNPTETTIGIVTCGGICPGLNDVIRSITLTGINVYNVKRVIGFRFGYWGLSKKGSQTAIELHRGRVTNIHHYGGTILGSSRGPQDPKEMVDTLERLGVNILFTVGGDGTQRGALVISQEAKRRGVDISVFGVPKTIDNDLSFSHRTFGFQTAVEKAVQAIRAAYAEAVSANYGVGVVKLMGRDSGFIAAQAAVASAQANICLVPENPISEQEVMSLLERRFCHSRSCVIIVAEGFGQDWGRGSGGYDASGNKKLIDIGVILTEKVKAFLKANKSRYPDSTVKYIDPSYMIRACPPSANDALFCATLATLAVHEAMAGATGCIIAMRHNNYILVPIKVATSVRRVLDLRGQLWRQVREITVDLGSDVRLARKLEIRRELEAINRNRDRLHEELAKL
# Thyroid hormone receptor beta (Homo sapiens), sequence (P10828 whole entry, looked up): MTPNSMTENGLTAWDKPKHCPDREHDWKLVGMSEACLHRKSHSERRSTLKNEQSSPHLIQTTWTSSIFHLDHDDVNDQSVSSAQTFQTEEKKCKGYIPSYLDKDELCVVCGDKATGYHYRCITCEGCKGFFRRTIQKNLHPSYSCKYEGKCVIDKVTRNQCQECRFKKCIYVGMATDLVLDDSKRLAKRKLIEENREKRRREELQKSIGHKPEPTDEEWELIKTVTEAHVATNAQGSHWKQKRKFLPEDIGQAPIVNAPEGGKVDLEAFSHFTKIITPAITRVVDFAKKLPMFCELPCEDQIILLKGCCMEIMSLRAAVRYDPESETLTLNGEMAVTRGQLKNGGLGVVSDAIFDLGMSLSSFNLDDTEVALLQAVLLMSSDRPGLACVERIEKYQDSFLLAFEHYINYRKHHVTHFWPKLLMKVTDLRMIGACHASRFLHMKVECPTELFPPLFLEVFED
# Cytochrome P450 2D6 (Homo sapiens), sequence (P10635 whole entry, looked up): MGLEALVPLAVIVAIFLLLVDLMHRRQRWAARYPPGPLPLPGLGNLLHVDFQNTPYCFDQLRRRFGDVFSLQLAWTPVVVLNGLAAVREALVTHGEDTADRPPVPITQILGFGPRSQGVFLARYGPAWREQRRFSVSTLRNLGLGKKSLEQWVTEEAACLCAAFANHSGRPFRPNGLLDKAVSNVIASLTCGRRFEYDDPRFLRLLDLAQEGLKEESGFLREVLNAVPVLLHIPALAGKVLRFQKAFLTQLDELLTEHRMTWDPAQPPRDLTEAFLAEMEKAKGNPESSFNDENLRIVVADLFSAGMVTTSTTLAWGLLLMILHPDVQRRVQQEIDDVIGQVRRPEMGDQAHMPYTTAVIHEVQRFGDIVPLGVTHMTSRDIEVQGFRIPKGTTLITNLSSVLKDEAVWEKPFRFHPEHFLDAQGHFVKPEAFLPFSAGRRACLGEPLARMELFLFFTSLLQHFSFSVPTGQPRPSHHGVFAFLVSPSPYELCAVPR
# Retinoic acid receptor RXR-alpha (Homo sapiens), sequence (P19793 whole entry, looked up): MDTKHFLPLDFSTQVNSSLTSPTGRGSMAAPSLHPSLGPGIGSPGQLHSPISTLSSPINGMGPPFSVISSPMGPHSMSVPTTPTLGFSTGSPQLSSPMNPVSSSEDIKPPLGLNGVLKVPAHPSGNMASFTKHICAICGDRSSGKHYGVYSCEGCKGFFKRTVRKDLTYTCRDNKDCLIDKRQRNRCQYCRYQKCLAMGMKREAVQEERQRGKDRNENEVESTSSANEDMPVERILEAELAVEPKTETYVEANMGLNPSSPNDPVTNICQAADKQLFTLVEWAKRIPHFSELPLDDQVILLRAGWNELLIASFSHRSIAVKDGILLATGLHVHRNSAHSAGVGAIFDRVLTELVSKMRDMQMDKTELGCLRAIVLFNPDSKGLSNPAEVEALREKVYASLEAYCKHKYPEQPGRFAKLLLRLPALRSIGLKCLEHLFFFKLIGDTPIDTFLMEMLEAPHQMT
# Cytochrome P450 2C9 (Homo sapiens), sequence (P11712 whole entry, looked up): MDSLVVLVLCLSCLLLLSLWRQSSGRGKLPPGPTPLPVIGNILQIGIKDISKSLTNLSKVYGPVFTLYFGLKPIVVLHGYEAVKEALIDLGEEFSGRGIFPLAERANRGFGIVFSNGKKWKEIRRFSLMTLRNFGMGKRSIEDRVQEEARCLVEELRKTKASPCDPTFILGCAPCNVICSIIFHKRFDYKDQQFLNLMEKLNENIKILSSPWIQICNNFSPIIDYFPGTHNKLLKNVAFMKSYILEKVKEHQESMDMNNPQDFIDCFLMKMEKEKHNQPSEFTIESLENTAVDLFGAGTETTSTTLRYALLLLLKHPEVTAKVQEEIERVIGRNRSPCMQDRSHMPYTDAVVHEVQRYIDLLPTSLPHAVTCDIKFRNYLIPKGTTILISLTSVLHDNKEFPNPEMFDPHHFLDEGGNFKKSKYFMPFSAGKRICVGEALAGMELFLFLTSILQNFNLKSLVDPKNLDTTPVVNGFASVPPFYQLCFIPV
compound,measurement,setting,value
O=C(/C=C/c1cccc(S(=O)(=O)Nc2ccccc2)c1)NO,Potency,[1],10 µM (active)
same,Potency,[2],inactive
same,Potency,[3],inactive
same,Potency,[4],12.6 µM (active)
same,"activity change, negative = inhibition",[5],-13.6%
Cc1cccc(O)c1,outcome,[6],inactive
same,max response,[7],-15.1%
same,Potency,[8],inactive
same,outcome,[9],inactive
same,Potency,[10],355 µM (active) and inactive
same,Potency,[1],inactive
same,Potency,[2],inactive
same,Potency,[3],inactive
same,Potency,[11],inactive
same,Potency,[4],inactive
CCCCCCCCCCCC[n+]1ccc2ccccc2c1,Potency,[1],2.82 µM (active)
same,Potency,[2],inactive
same,Potency,[3],5.62 µM (active)
same,Potency,[5],3.16 µM (active)
O=C(O)c1ccc(NC(=O)[C@H](Cc2ccc(O)cc2)NC(=O)c2ccccc2)cc1,Potency,[1],inactive
same,Potency,[2],inactive
same,Potency,[3],inactive
same,Potency,[11],inactive
same,"activity change, negative = inhibition",[5],-10.6%
O=C(O)C1=C(CSc2nnnn2CS(=O)(=O)O)CS[C@@H]2[C@@H](NC(=O)[C@H](O)c3ccccc3)C(=O)N12,Potency,[1],inactive
same,Potency,[2],inactive
same,Potency,[3],inactive
same,Potency,[11],inactive
same,"activity change, negative = inhibition",[5],-22.2%
c1ccc2scnc2c1,outcome,[6],inactive
same,Potency,[1],inactive
same,Potency,[2],inactive
same,Potency,[3],inactive
same,Potency,[11],inactive
same,Potency,[4],inactive
N[C@@H]1CCCCN(c2c(F)cc3c(=O)c(C(=O)O)cn(C4CC4)c3c2Cl)C1,Potency,[1],inactive
same,Potency,[2],inactive
same,Potency,[3],inactive
same,Potency,[11],inactive
same,"activity change, negative = inhibition",[5],-8.2%
NC(=O)CCC1NC(=O)C(Cc2ccccc2)NC(=O)C(Cc2ccc(O)cc2)NC(=O)CCSSCC(C(=O)N2CCCC2C(=O)NC(CCCN=C(N)N)C(=O)NCC(N)=O)NC(=O)C(CC(N)=O)NC1=O (stereo unspecified),Potency,[12],inactive
same,Potency,[1],inactive
same,Potency,[2],inactive
same,Potency,[3],inactive
same,Potency,[11],inactive
CC1(O)CCC(C(C)(C)O)CC1 (stereo unspecified),Potency,[1],inactive
same,Potency,[2],inactive
same,Potency,[3],inactive
same,Potency,[11],inactive
same,Potency,[5],inactive
CC(C)(CO)[C@@H](O)C(=O)NCCC(=O)NCCSSCCNC(=O)CCNC(=O)[C@H](O)C(C)(C)CO,Potency,[1],inactive
same,Potency,[2],inactive
same,Potency,[3],inactive
same,Potency,[11],inactive
same,"activity change, negative = inhibition",[5],-13.3%
CC[C@H]1OC(=O)[C@H](C)[C@@H](O[C@H]2C[C@@](C)(OC)[C@@H](O)[C@H](C)O2)[C@H](C)[C@@H](O[C@@H]2O[C@H](C)C[C@H](N(C)C)[C@H]2O)C(C)(O)C[C@@H](C)/C(=N\OCOCCOC)[C@H](C)[C@@H](O)[C@]1(C)O (stereo partly specified),Potency,[1],inactive
same,Potency,[2],inactive
same,Potency,[3],inactive
same,Potency,[11],inactive
same,Potency,[5],inactive
O=C(NNCS(=O)(=O)O)c1ccncc1,Potency,[1],inactive
same,Potency,[2],inactive
same,Potency,[3],inactive
same,Potency,[4],inactive
same,"activity change, negative = inhibition",[5],-23.7%
O=C(O)c1ccccc1C(c1ccc(O)cc1)c1ccc(O)cc1,outcome,[6],inactive
same,Potency,[1],inactive
same,Potency,[2],inactive
same,Potency,[3],inactive
same,Potency,[11],inactive
same,Potency,[4],inactive
O=C(OCc1ccccc1)c1cccnc1,Potency,[1],inactive
same,Potency,[2],inactive
same,Potency,[3],inactive
same,Potency,[4],inactive
same,"activity change, negative = inhibition",[5],1.27%
OC(CN1CCCCC1)c1cc(-c2ccccc2)on1 (stereo unspecified),Potency,[1],inactive
same,Potency,[2],inactive
same,Potency,[3],inactive
same,Potency,[11],inactive
same,"activity change, negative = inhibition",[5],-15.3%
CCOc1ccc2c(c1)C(C)=CC(C)(C)N2,Potency,[13],2 µM (active)
same,Potency,[14],15.8 µM (active)
same,Potency,[15],inactive
same,Potency,[16],2.51 µM (active)
same,outcome,[6],inactive
